Test results taken from PubChem BioAssay AID1159580 (chemical genetic matrix, 2015).
“And” between values parts separate entries of the source, which are not always exact repeats. Equal entries are not always repeated. The campaign covered roughly 5,500 compounds. About 2,000 (36%) were called active. About 18% were inconclusive and are not listed. Rule as the data show it: active = normalized growth mostly below about 0.91 (no sharp cut-off); inconclusive = no clear call, values can overlap the other calls; inactive = mostly above about 0.92. This is one part of the list.

Experiment: chemical genetic growth profiling, strain panel (AID 1159580);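 also: tested at 20 µM; growth read once vehicle control cultures reached saturation at 30 °C; 1 = growth at the plate median or of vehicle wells; lower values mean less growth of the strain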
Conditions: S. cerevisiae deletion strains, growth OD

Measured: normalized growth

O=C(O)CCCc1ccc(N(CCCl)CCCl)cc1
inactive: locus YAL021C, strain ccr4, hits give low values 0.929 | locus YAL026C, strain drs2, hits give low values 0.965 | locus YAL030W, strain snc1, hits give low values 0.971 | locus YAL040C, strain CLN3, hits give low values 1.1 | locus YBL061C, strain skt5, hits give low values 0.985 | locus YBR009C, strain hhf1, hits give low values 1 | locus YBR021W, strain FUR4, hits give low values 1.01 | locus YBR023C, strain chs3, hits give low values 0.957 | locus YBR171W, strain sec66, hits give low values 0.983 | locus YBR229C, strain ROT2, hits give low values 0.95 | locus YBR231C, strain swc5, hits give low values 0.997 | locus YBR279W, strain paf1, hits give low values 0.955 | locus YCL011C, strain gbp2, hits give low values 0.959 | locus YCL016C, strain dcc1, hits give low values 0.931 | locus YCL029C, strain bik1, hits give low values 0.989 | locus YCL061C, strain MRC1, hits give low values 0.986 | locus YCL069W, strain vba3, hits give low values 0.977 | locus YCR088W, strain abp1, hits give low values 0.984 | locus YDL005C, strain med2, hits give low values 0.997 | locus YDL035C, strain GPR1, hits give low values 0.974 | locus YDL040C, strain nat1, hits give low values 0.979 | locus YDL074C, strain BRE1, hits give low values 1 | locus YDL101C, strain DUN1, hits give low values 0.986 | locus YDL185W, strain tfp1, hits give low values 0.973 | locus YDL192W, strain arf1, hits give low values 0.984 | locus YDR001C, strain nth1, hits give low values 0.973 | locus YDR069C, strain doa4, hits give low values 0.955 | locus YDR101C, strain arx1, hits give low values 0.991 | locus YDR137W, strain rgp1, hits give low values 0.943 | locus YDR150W, strain NUM1, hits give low values 0.989 | locus YDR159W, strain sac3, hits give low values 1.01 | locus YDR162C, strain NBP2, hits give low values 0.947 | locus YDR195W, strain ref2 0.959 | locus YDR297W, strain sur2, hits give low values 0.986 | locus YDR318W, strain mcm21, hits give low values 0.999 | locus YDR334W, strain swr1, hits give low values 0.969 | locus YDR335W, strain msn5, hits give low values 0.967 | locus YDR363W, strain ESC2, hits give low values 1 | locus YDR388W, hits give low values 0.985 | locus YDR392W, strain spt3, hits give low values 0.881 | locus YDR502C, strain sam2, hits give low values 1 | locus YEL003W, strain gim4, hits give low values 0.988 | locus YEL037C, strain rad23, hits give low values 0.97 | locus YEL061C, strain CIN8 (second series), hits give low values 0.966 | locus YEL061C, strain CIN8, hits give low values 0.991 | locus YER002W, strain NOP16, hits give low values 1.02 | locus YER015W, strain faa2, hits give low values 0.973 | locus YER016W, strain bim1, hits give low values 0.986 | locus YER110C, hits give low values 0.983 | locus YER111C, strain swi4, hits give low values 0.978 | locus YER155C, strain BEM2 (second series), hits give low values 1.01 | locus YER155C, strain BEM2, hits give low values 0.991 | locus YER167W, strain BCK2, hits give low values 0.99 | locus YFR010W, strain ubp6, hits give low values 1 | locus YGL078C, strain dbp3, hits give low values 0.952 | locus YGL086W, strain mad1, hits give low values 0.932 | locus YGL167C, strain pmr1, hits give low values 0.978 | locus YGL173C, strain kem1, hits give low values 0.999 | locus YGL227W, strain vid30, hits give low values 0.955 | locus YGL240W, strain doc1, hits give low values 0.97 | locus YGL248W, strain PDE1, hits give low values 1 | locus YGL253W, strain hxk2, hits give low values 0.925 | locus YGR135W, strain pre9, hits give low values 1.04 | locus YGR252W, strain gcn5, hits give low values 1.07 | locus YHR013C, strain ard1, hits give low values 0.956 | locus YHR027C, strain rpn1, hits give low values 0.977 | locus YHR030C, strain SLT2, hits give low values 0.982 and 0.856 | locus YHR079C, strain IRE1 (second series), hits give low values 0.996 | locus YHR079C, strain IRE1, hits give low values 0.876 | locus YHR094C, strain hxt1, hits give low values 0.983 | locus YHR129C, strain ARP1, hits give low values 0.988 | locus YHR142W, strain chs7, hits give low values 0.949 | locus YHR200W, strain rpn10, hits give low values 0.981 | locus YIL066C, strain RNR3, hits give low values 0.967 | locus YIL073C, strain SPO22, hits give low values 1.02 | locus YIL125W, strain kgd1, hits give low values 0.95 | locus YIR030C, strain dcg1, hits give low values 0.983 | locus YJL092W, strain hpr5, hits give low values 0.967 | locus YJL095W, strain BCK1 (second series), hits give low values 0.974 | locus YJL095W, strain BCK1, hits give low values 1.06 and 0.888 | locus YJL115W, strain asf1, hits give low values 0.952 | locus YJL129C, strain trk1, hits give low values 0.927 | locus YJL134W, strain LCB3, hits give low values 0.983 | locus YJL154C, strain vps35, hits give low values 0.972 | locus YJL164C, strain tpk1, hits give low values 0.988 | locus YJL166W, strain qcr8, hits give low values 1 | locus YJL168C, strain set2, hits give low values 0.984 | locus YJL187C, strain SWE1 (second series), hits give low values 1 | locus YJR043C, strain POL32, hits give low values 0.963 | locus YJR066W, strain TOR1, hits give low values 0.967 | locus YJR075W, strain HOC1, hits give low values 1.02 and 0.993
